Screens deposited in PubChem by National Center for Advancing Translational Sciences (NCATS).
Shown are actives, neighbours in structure and some others; about 3.8% of the full set was active somewhere.
VDR inh = blocks the human vitamin D receptor; P11473; VDR-SRC2-3 peptide fluorescence polarization, 2 h; Potency, µM, without a hit: max response, negative = inhibition, most hits filed as inhibitors; actives 0.93% (n = 400,000); AID 504847; further: potency means the concentration at half of the fitted maximal effect; on the % scale 0 is the no-effect control and ±100 the full control effect
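Measured by FP: displacement of SRC2-3 coactivator peptide from VDR by library compounds, following a two-hour ambient incubation.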
CBFb-RUNX1 inh = CBF-beta/RUNX1 interaction disruption; AlphaScreen CBFb-His/RUNX1-biotin binding, biochemical; Potency, µM (top dose mostly 59.8 µM), for inactives: at the highest dose activity, negative = inhibition, most hits filed as inhibitors; 230,000 tested, under 10 active; AID 1477; further: % of control where 0% means no effect
Target sequence (Q01196 whole entry, looked up): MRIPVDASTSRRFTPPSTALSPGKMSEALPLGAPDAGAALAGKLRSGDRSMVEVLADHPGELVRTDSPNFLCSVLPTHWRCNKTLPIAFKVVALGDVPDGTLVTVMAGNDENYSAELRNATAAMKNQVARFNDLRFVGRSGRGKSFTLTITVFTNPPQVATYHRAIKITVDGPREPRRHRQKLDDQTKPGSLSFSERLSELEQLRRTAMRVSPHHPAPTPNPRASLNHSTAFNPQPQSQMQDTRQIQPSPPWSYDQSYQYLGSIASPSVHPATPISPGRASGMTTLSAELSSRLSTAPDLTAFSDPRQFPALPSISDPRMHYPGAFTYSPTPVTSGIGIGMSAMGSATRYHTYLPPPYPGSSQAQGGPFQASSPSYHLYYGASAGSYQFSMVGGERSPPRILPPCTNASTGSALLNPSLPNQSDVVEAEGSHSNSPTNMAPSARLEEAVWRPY
Target sequence (Q13951 whole entry, looked up): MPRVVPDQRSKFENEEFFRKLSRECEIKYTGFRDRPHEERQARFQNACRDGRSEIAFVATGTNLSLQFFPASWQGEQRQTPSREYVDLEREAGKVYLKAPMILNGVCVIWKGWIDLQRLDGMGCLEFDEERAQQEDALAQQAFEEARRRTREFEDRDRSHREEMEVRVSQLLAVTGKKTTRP
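Read-out: AlphaScreen. Format: His-CBF-beta with biotinylated RUNX1 (30 nM each) preincubated 20 min, compound 15 min, Ni-chelate plus streptavidin beads 90 min; room temperature throughout.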
PLK1 PBD block = PLK1 (human) polo-box domain binding inhibition; Plk1 PBD binding of FITC phosphopeptide, fluorescence polarization; Potency, µM, without a hit: max response, negative = inhibition, hits mostly inhibitors; actives 2.8% (n = 360,000); further: potency means the concentration at half of the fitted maximal effect; series mostly up to about 57 µM; on the % scale 0 is the no-effect control and ±100 the full control effect; nearly all actives have a fitted effect of over 65% in size
MBNL1-CUG inh = inhibitors of human MBNL1 binding to CUG repeat RNA; TR-FRET MBNL1-His/biotin-(CUG)12 binding, 665/545 ratio; Q9NR56; AID 2675; actives 0.036% (n = 280,000); Potency, µM (doses to about 57.5 µM), inactives show at the top dose activity change, negative = inhibition, most hits filed as inhibitors; active means well fitted inhibition curve with a large enough effect in the signal ratio, with a control signal flat, not every such curve was filed as active; inconclusive means small, poorly fitted or top-dose-only effect, or effect the other way, or a change in a side signal; inactive means no such curve, though single readings can be large or run the other way; the % refers to the signal ratio; further: potency means the concentration at half of the fitted maximal effect; on the % scale 0 is the no-effect control and ±100 the full control effect
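MBNL1-His + Biotin-(CUG)12, cpd titration 92 nM–58 uM; Tb anti-His Ab 0.055 ng/ul, SA-XL665 5 nM (final); 60 min RT; ratiometric 665/545 nm, Ex 340 nm; normalized to buffer and full-complex controls.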
KCNH2 WT inh = KCNH2 (human, wildtype) channel inhibition; U2OS, BacMam KCNH2, thallium flux FluxOr; active compounds read low; activity change, % at 1.84 µM; actives 0.37% (n = 340,000);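 active means maximum activity change below -70%; inconclusive means maximum activity change between -70% and -50%; inactive means maximum activity change above -50%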; further: on the % scale 0 is the no-effect control and ±100 the full control effect
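U2OS cells transduced with wild-type KCNH2 virus are loaded with FluxOr dye for 45 min, and thallium flux is measured in kinetic reads before and after stimulation buffer. Rate constants are normalized to DMSO controls.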
KCNH2 3.1 block = inhibitors of human KCNH2 3.1 potassium channel isoform; actives 0.95% (n = 340,000); U2OS KCNH2 3.1, thallium flux FluxOr; active compounds read low; activity change, % (tested at about 1.8 µM);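 active means maximum activity change below -70%; inconclusive means maximum activity change from -70% to -50%; inactive means maximum activity change above -50%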;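 further: thallium influx rate constant from kinetic fluorescence after stimulation buffer; on the % scale 0 is the no-effect control and ±100 the full control effect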
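FluxOr-based Tl+ influx in U2OS cells transduced with KCNH2 3.1 virus; rate constants normalized to DMSO controls.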
An asterisk follows results filed as active; ? = inconclusive; nt = no result shown; [ ] = dose if it differs, or a comment. Unless noted, the call rests on the fitted dose curve; in most records, active means well fitted curve in the direction sought with a large enough effect; inconclusive means small, poorly fitted or top-dose-only effect, or another doubt; inactive means no such curve, though single readings can be large; an effect the other way counts as inactive or inconclusive.

SMILES	VDR inh	CBFb-RUNX1 inh	PLK1 PBD block	MBNL1-CUG inh	KCNH2 WT inh	KCNH2 3.1 block
Cc1c2c(c(O)c3c(O)cccc13)C(=O)O[C@H]2C1C(N(C)C)C(O)=C(C(N)=O)C(=O)[C@H]1O (stereo partly specified)	16µM*	nt	nt	nt	nt	nt
Cc1oc2ncn(CC(C)C)c(=O)c2c1C(=O)NCCc1ccc(Cl)cc1	7%	nt	nt	nt	nt	nt
Cc1nc(-c2ccc3c(c2)OCCO3)cs1	-2%	-1%	30µM*	nt	-8	21
Cc1ccc(-n2c(N)c(-c3nc4ccccc4n3C)sc2=S)cc1	?	-2%	5.3µM*	-1%	11	-11
COc1ccc(NC(=O)c2cccc(N3C(=O)C4C5C=CC(C6CC56)C4C3=O)c2)c(OC)c1 (stereo unspecified)	-9%	nt	24µM*	2%	8	-6
CC1=C(C(=O)Nc2cccc(C(F)(F)F)c2)C(c2ccccc2)n2ncnc2N1 (stereo unspecified)	-1%	nt	nt	nt	nt	nt
CC1CC(C)CN(CC(=O)Nc2ccc3c(c2)OCCO3)C1 (stereo unspecified)	2%	2%	-13%	1%	-113*	-139*
COc1ccc(CNC(=O)c2cnc3sc(N4CCCC4)nn3c2=O)c(OC)c1	-3%	nt	nt	nt	nt	nt
O=C(Nc1ccccc1N1CCN(C(=O)c2ccc(Cl)cc2)CC1)c1cc2ccccc2o1	-12%	7%	30µM*	-5%	6	?
O=[N+]([O-])c1cc([N+](=O)[O-])c2cc3ccccc3nc2c1	?	nt	0.42µM*	?	-1	-10
S=c1[nH]nc(-c2ccc(Cl)cc2Cl)n1Cc1ccccc1	28µM*	2%	3.8µM*	-18%	-1	-8
CCOc1ccccc1NC(=O)C(c1ccccc1)N1CCN(CC(=O)N2CCCC2)CC1 (stereo unspecified)	-14%	nt	-11%	nt	-30	-72*
O=C(O)c1ccc(N2C(=O)CC(N3C(=O)/C(=C/c4ccc(Cl)cc4)SC3=S)C2=O)cc1 (stereo unspecified)	?	2%	27µM*	nt	4	7
Cn1ncc(S(=O)(=O)Cc2ccccc2)c(Cl)c1=O	?	7%	3.4µM*	nt	-6	3
Cc1ccc(S(=O)(=O)Nc2c(C(=O)O)[nH]c3ccccc23)c(C)c1	-22%	nt	27µM*	8%	-1	-7
COc1cccc(C2CC(=O)N3CN(c4ccccc4F)CSC3=C2C#N)c1 (stereo unspecified)	45µM*	-1%	-12%	6%	-5	-1
Cc1ccc(S(=O)(=O)N2CCc3nc(COc4ccccc4)c4c(c3C2)CO[C@@H](C)C4)cc1	nt	0%[13.1 µM]	nt	nt	nt	nt
Cc1ncc(CN2CCN(Cc3ccccc3)C(CCO)C2)s1 (stereo unspecified)	15%	6%	-8%	-4%	-5	-7
CCOc1ccc(N2C(=O)CC(N3CCN(c4ccccc4OC)CC3)C2=O)cc1 (stereo unspecified)	-31%	nt	-7%	-2%	-20	-2
C/C(=C\C(=O)c1ccc(Br)cc1)Nc1cccc(Cl)c1	-11%	nt	0%	nt	0	-31
Cc1ccc(S(=O)(=O)NCCc2nnc3ccc(SCc4ccccc4F)nn23)cc1	6%	nt	nt	nt	nt	nt
Cn1nc(SCC(=O)O)sc1=S	-4%	1%	2%	4%	-1	6
COc1ccc(-c2nnc3n2N=C(c2ccccc2OC)CS3)cc1	nt	3%	nt	nt	nt	nt
O=c1[nH]c(-c2cccnc2)nc2ccccc12	-14%	20%	-1%	-2%	3	1
CC(=O)Nc1sc(N/N=C\c2ccco2)nc1-c1cccs1	?	-2%	?	?	-15	10
SMILES	VDR inh	CBFb-RUNX1 inh	PLK1 PBD block	MBNL1-CUG inh	KCNH2 WT inh	KCNH2 3.1 block
Cc1ccc(NC(=S)N2CCC(c3ccc(C)cc3)C2)cc1 (stereo unspecified)	?	-4%	21µM*	-8%	8	3
O=C(CCC(=O)N(CC(=O)NC1CCCCC1)CC1CCCO1)Nc1nccs1 (stereo unspecified)	-7%	7%	27µM*	1%	2	-1
CC(CN1CCN(CC(C)C(=O)c2ccccc2)CC1)C(=O)c1ccccc1 (stereo unspecified)	-3%	nt	3%	nt	7	16
CC12C(=O)N(c3ccccn3)C(=O)C1C1C=CC2C1 (stereo unspecified)	?	0%	30µM*	-4%	1	6
C/C(=N\OC(=O)Nc1ccc(Cl)cc1)c1ccc(F)c(F)c1	3%	nt	1%	-3%	-3	-20
COc1ccc2c(c1)C=C(CN1CCC(CO)(CCc3ccccc3)CC1)CO2	1%	-12%	-8%	-7%	-11	-88*
CCCCCCNc1nc(NCc2ccco2)nc(OCC)n1	15%	2%	-4%	-10%	-24	-73*
Cc1c(Cl)cccc1NC(=O)C1CCN(c2ncnc3c2nc2n3CCCCC2)CC1	0%	nt	nt	nt	nt	nt
COCc1cccc(C2=CC(=O)C[C@H](c3ccc(OC)cc3)C2)c1	-30%	nt	-6%	nt	-5	-13
CC(=O)Nc1ccc(NC(=O)CSc2nccn2Cc2ccc3c(c2)OCO3)cc1	-10%	nt	nt	nt	nt	nt
O=c1[nH]c(SCc2cccc(Cl)c2)nc2c1CCC2	14%	nt	nt	nt	nt	nt
CCOc1ccc(C(O)(c2ccccc2)C(CN2CCCC2)c2ccccc2)cc1 (stereo unspecified)	?	nt	6µM*	-3%	44	-16
CN(C(=O)CSc1cn(CC(=O)N2CCOCC2)c2ccccc12)c1ccccc1	?	nt	12µM*	0%	5	1
O=C(O)c1cccc(Cn2c(Cl)c(/C=N/NC(=O)c3ccc(O)cc3)sc2=O)c1	4%	14%	-18%	?	7	17
COc1ccc(CCNC(=O)COC(=O)C23CC4CC(CC(C4)C2)C3)cc1	-1%	-1%	2%	3%	4	-13
COc1ccc(-c2cnnc(N/N=C/c3ccc(-c4ccc([N+](=O)[O-])cc4)o3)n2)cc1	-9%	-6%	1%	?	-11	-149*
c1ccc(-c2ccc(OCCN3CCCC3)cc2)cc1	-9%	-27%	nt	nt	nt	nt
Cc1cc(NC(=O)CSc2ccc(Cl)cc2)no1	?	10%	5.3µM*	3%	2	7
COc1ccc(N2CCN(C(=O)CCS(=O)(=O)c3ccc4c(c3)NC(=O)CO4)CC2)cc1	-26%	nt	24µM*	-5%	-4	12
